hgDAF12 agonist = H. glycines DAF-12 receptor agonists, primary screen, cell-based, luminescence, HEK293, GAL4 fusion, UAS-luciferase. actives 1.8% (n = 370,000). HEK293 GAL4-hgDAF12 UAS-luciferase reporter, agonist luminescence; normalized to butyrate control. Nuclear hormone receptor DAF-12 (Heterodera glycines), GAL4 fusion. activation, % at 6.8 µM. AID 687014, 2013;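 active means activation above a cutoff set at the mean of all screened compounds plus 3 SD, cut at about 10% in these data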;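 further: 0% = DMSO wells and 100% = sodium butyrate wells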
AHR activator = AHR activators, primary screen, cell-based, luminescence, luciferase reporter, human. activation, % at 5 µM. Aryl hydrocarbon receptor (Homo sapiens), P35869. actives 2.5% (n = 320,000). AHR-responsive luciferase reporter cells; in the data active means activation above about 47%;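 further: 0% = vehicle wells and 100% = reference agonist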
hcDAF-12 act = H. contortus DAF-12 nuclear receptor activators, primary screen, cell-based, luminescence, HEK293, lit1-tk-luc reporter; HEK293 hcDAF-12 lit1-tk-luc reporter; 0% DMSO, 100% Δ7-dafachronic acid; activation, % at 6.8 µM; actives 1.4% (n = 370,000);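 active means activation above the mean of all tested compounds plus 3 SD, cut at about 5.5% in these data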;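 further: 100% = response to 3 µM Δ7-dafachronic acid high control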
DAX1 inh-1 = DAX1 (NR0B1) inhibitors, primary screen, cell-based, HEK293, Gal4-DAX1, luciferase luminescence. HEK293 Gal4-DAX1 luciferase reporter. inhibition, % at 6.75 µM. actives 0.99% (n = 340,000). AID 504766, 2011;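 active means inhibition above the mean over all tested compounds plus 3 SD, cut at about 4.2% in these data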;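 further: 0% = DAX1-transfected cells with DMSO and 100% = empty-vector control cells with DMSO; inhibition shows as a rise in luminescence from relieved DAX1 repression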
Target sequence (P51843 207-470 limits assumed): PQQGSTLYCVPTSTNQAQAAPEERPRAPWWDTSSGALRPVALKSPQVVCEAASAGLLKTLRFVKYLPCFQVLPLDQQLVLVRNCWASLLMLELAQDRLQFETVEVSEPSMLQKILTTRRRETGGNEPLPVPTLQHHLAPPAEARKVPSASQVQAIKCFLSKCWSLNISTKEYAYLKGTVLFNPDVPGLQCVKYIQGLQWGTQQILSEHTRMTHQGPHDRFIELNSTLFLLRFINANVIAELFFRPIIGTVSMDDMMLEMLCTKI
ssDAF-12 act = S. stercoralis DAF-12 nuclear receptor activators, primary screen, cell-based, luminescence, HEK293, GRIP1 co-expression, lit1-tk-luc; HEK293 ssDAF-12/GRIP1 lit1-tk-luc reporter; % of 3 µM dafachronic acid response; activation, % at 6.8 µM; actives 1% (n = 370,000);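 active means activation above the mean over all tested compounds plus 3 SD, cut at about 0.9% in these data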;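 further: 0% = DMSO-only wells and 100% = 3 µM delta7-dafachronic acid wells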
DAX1 inh-2 = DAX1 (NR0B1) inhibitors on StAR promoter, primary screen, cell-based, luminescence, SF-1 (NR5A1), full-length DAX-1; inhibition, % at 6.8 µM; AID 652010, 2013; HEK293T StAR-luciferase reporter, SF-1/DAX-1 repression relief; actives 1.1% (n = 370,000);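 active means inhibition above the mean over all tested compounds plus 3 SD, cut at about 3.6% in these data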;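 further: 0% = DAX-1 cells with DMSO and 100% = cells lacking DAX-1 with DMSO; higher inhibition means more luminescence from relief of DAX-1 repression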
The depositor's hits bear a star; nt = not tested or not shown. This is a sample that favours compounds with a hit; in the whole collection about 5.7% have one here.

SMILES	hgDAF12 agonist	AHR activator	hcDAF-12 act	DAX1 inh-1	ssDAF-12 act	DAX1 inh-2
COc1cc(N2CCCC2)c(OC)cc1/C=C(/C#N)c1cccc(F)c1	nt	69*	nt	1	nt	nt
COc1ccc(-c2sc3cc(OC)c(OC)cc3c2C#CCCO)cc1	-1	32	-2	-1	-2	-1
O=C(CSc1nc(-c2ccco2)cc(C(F)(F)F)n1)NCCN1CCOCC1	0	0	-2	6.0*	-1	0
Cc1cc(C)n(CCN(C)C(=O)CCc2nnc(CCC3CCCCC3)o2)n1	12*	14	2	3	1.2*	2
COC(=O)[C@]12C=CCN1[C@H](c1ccc(C(F)(F)F)cc1)c1c(c3ccccc3n1S(=O)(=O)c1ccc(C)cc1)C2	1	nt	3	nt	-1	1
COc1ccc(C(CNC(=O)c2oc3ccccc3c2C)N2CCCC2)cc1 (configuration not stated)	2	47*	0	2	-1	3
O=C(CN1C(=O)NC2(CCCCC2)C1=O)Nc1cc(C(F)(F)F)ccc1N1CCOCC1	-2	nt	-1	0	-1	2
O=C(O)/C=C/c1ccc(O)c(O)c1	1	-1	0	0	-1	1
Nc1nc(CSc2ccccn2)nc(Nc2ccccc2)n1	11*	26	5	4	1	4
CN1C(=O)/C(=C2\SC(N3CCCCCC3)=NC2=O)c2ccccc21	6	19	2	1	0	0
O=C(/C=C/C=C/c1ccc2c(c1)OCO2)N1CCCCC1	10	18	5	5.3*	0	2
CCn1c(C)csc1=NC(=O)c1ccccc1	2	61*	1	0	-1	1
O=C(Nc1nc2ccccc2s1)c1ccccc1[N+](=O)[O-]	7	28	2	0	1.2*	1
COC(=O)Nc1nnc(-c2ccccc2Cl)s1	9	55*	2	-1	0	1
CC1CCCCN1C(=O)c1cc(-c2ccc3c(c2)OCO3)on1 (configuration not stated)	11*	42	5	3	0	2
CC(C)c1ccc(/C=C/C(=O)O)cc1	2	1	1	4.3*	0	1
Cc1ccnc(NC(c2ccsc2)c2ccc3ccc(C)nc3c2O)c1 (configuration not stated)	-8	6	-1	4.9*	-1	-2
O=C1NC(=O)/C(=C/c2ccc(O)cc2)S1	14*	11	0	1	-1	1
C=CCC1(CC=C)CCCN1C(=O)C1CCC(=O)N(CCc2ccc(OC)cc2)C1 (configuration not stated)	13*	4	4	2	-1	2
O=C(N/N=C/c1c(F)cccc1Cl)c1ccc(Cn2cc(Br)cn2)o1	0	49*	-2	0	-2	0
Cc1ccc(-c2cc(C(=O)NC3=NCCS3)c3ccccc3n2)cc1C	11*	15	4	0	0	1
CC1CC(=O)Nc2ccccc2N1 (configuration not stated)	0	nt	1	1	-1	0
CC(C)(C)NC(=O)NC(=O)Cn1cc(C(F)(F)F)ccc1=O	1	-1	0	1	0	0
Cc1ccc2c(c1)[nH]c1c(=O)n(Cc3ccccn3)cnc12	3	49*	0	0	0	1
COc1ccc(OC)c(NC(=S)N(CCc2c(C)[nH]c3ccc(C)cc23)Cc2cccs2)c1	1	31	1	1	-2	-1
SMILES	hgDAF12 agonist	AHR activator	hcDAF-12 act	DAX1 inh-1	ssDAF-12 act	DAX1 inh-2
Cc1ccc(C2=NN(C(=S)Nc3ccccc3)C(c3ccco3)C2)cc1 (configuration not stated)	9	5	2	1	0	1
Cc1nc(N)sc1-c1csc(Nc2cccc(O)c2)n1	1	71*	1	0	0	0
CCCN(CCC)S(=O)(=O)c1ccc(C(=O)NCc2n[nH]c(=S)n2-c2ccc(Cl)c(Cl)c2)cc1	-1	0	1	5.2*	0	0
CN(C)C(=O)c1cc(C(=O)c2ccccc2)c[nH]1	4	2	-1	2	-1	1
Cc1cc(Nc2ccccc2Br)n2nc(C)nc2n1	3	46	0	1	-1	-1
COc1cccc(C2c3[nH]c4ccccc4c3C[C@H]3C(=O)N(CCCO)CC(=O)N23)c1OC (some centres not stated)	-1	4	2	-1	0	0
COC(c1ccccc1)c1nnc(CCC(=O)NC2CCCCC2)o1 (configuration not stated)	0	3	-1	1	0	0
CC(C)n1c(CCC(=O)O)ccc1-c1ccccc1	-1	0	0	4.3*	-2	0
Cc1ccc(CC(=O)Nc2nc3ccccc3[nH]2)cc1C	6	13	-1	0	-1	0
Cc1n[nH]c(=S)n1/N=C/c1ccccc1OCc1ccc(Cl)cc1Cl	0	49*	0	-1	-1	-1
N#CCSc1ccsc1C(=O)Nc1ccc(F)cc1	4	50*	2	0	-2	0
NNC(=O)c1ccccc1OCCOc1ccccc1	0	31	3	3	2.7*	0
Cc1ccccc1-n1c(-c2ccoc2C)n[nH]c1=S	2	0	3	-1	1.3*	0
CCCS(=O)(=O)n1nc(-c2ccc(Br)cc2)cc1N	5	58*	-1	0	-1	0
COC(c1ccccc1)c1nnc(CCC(=O)N(C)C(C2CC2)C2CC2)o1 (configuration not stated)	7	11	1	5.2*	-1	0
Nc1cccc(-c2nc3ccc(N)cc3s2)c1	6	10	2	0	0	-1
O=C(NNC(=O)c1cccc2ccccc12)c1ccc(F)cc1	-2	nt	-2	0	-1	1
Nc1c(Cl)ncnc1N1CCOCC1	-2	2	0	-1	-1	0
Cc1ccc2oc(=O)c(/C=C(\O)c3cccs3)nc2c1	8	30	5.6*	5.6*	1	2
CCOc1ccc(C(=O)/C=C/Nc2ccc(S(=O)(=O)Nc3cc(C)nc(C)n3)cc2)cc1	2	-1	2	nt	0	0
